Hit rate of the full screen: of about 10,000 compounds, about 320 (3.2%) were called active. For the sample, actives were picked, then their nearest neighbours and some compounds at random. Values without a mark were called inactive. No stated cut-off is given here; in the data, active means CPE inhibition mostly above about 9.1% (no sharp cut-off); inactive means mostly below about 7.2%.

This test is described as follows: antivirals protecting cells from dengue CPE – CPE readout, HTS (AID 540333). The settings on record: Dengue virus CPE inhibition in host cells, at 20 µM; hits give high values.
Consider `CC1CCN(C(=O)CCc2ccc(Oc3cc([N+](=O)[O-])cc([N+](=O)[O-])c3)cc2)CC1`, for which the CPE inhibition was 6.92%.
The value for `CC1CCCN(S(=O)(=O)c2ccc(Br)s2)C1` (stereo not drawn) was 0.775%.
The result for `O=C(CN1CCN(C(=S)NC2CCCC2)CC1)Nc1ccc(Oc2ccccc2)cc1` reads 12.1% (active); that for `O=C(COc1ccc(Cl)cc1)OCC(=O)N1CCCc2ccccc21`, “inactive”; that for `CC1(C)CC(NC(=O)C(Cl)(Cl)Cl)CC(C)(C)N1`, “inactive”.
As to `O=C(Cn1c(COc2ccccc2)nc2ccccc21)Nc1cc(Cl)ccc1Cl`, the CPE inhibition is 5.49%.
The result for `C=CCNC(=O)c1onc(CSc2ccccc2)c1C(=O)NCC=C` reads 0.535%; that for `O=C1NC(c2ccc(-c3ccccc3[N+](=O)[O-])o2)C(C(=O)c2ccc(F)cc2)C(O)(C(F)(F)F)N1` (stereo not drawn), 23.4% (active); that for `COc1ccccc1NC(=O)c1c(Nc2ccccc2C)sc(C(=O)Nc2cccc(Cl)c2)c1N`, 0.08%.
`Cn1cnnc1SCC(=O)Nc1cc(S(=O)(=O)N2CCCCCC2)ccc1Cl`: the CPE inhibition result is “inactive”.
The value for `Cc1cc2cc(CN(Cc3cccs3)C(=S)NCC3CCCO3)c(=O)[nH]c2cc1C` (stereo not drawn) was 18.4% (active); that for `COc1cccc(-c2c(-c3cc(OC)cc(OC)c3)n(C)c3ccc(-c4cccc5[nH]ccc45)cc23)c1` was 4.01%.
With `CCn1c(C)nc2cc(C(=O)NNC(=S)Nc3ccc(Cl)cc3Cl)ccc21`, the CPE inhibition result is “inactive”.
The value for `CC12CCC(C(=O)N(c3cccc(Cl)c3)C1=O)C2(C)C` (stereo not drawn) was “inactive”; that for `CC(C)CC(COCc1ccc(Cl)cc1)N1CCN(C(=O)c2ccc(C(F)(F)F)cc2)CCC1=O` (stereo not drawn) was 12.7% (active); that for `CCn1cc([N+](=O)[O-])c(C(=O)N2N=C(c3ccc(OC)cc3OC)CC2c2ccccc2O)n1` (stereo not drawn) was 0.7%.
The result for `O=C(CSc1ccccc1)Nc1cc(Cl)ccc1Oc1ccccc1` reads 3.48%; that for `CC1CCCC(NC(=S)NC(=O)c2ccccc2Br)C1C` (stereo not drawn), 21.1% (active); that for `C=CCn1c(C)cc(C(=O)COC(=O)[C@@H](NC(=O)c2ccccc2Cl)C(C)C)c1C`, “inactive”.
The result for `CC(=O)NS(=O)(=O)c1cccnc1Nc1cccc(Cl)c1C` reads 1.49%; that for `O=S(=O)(c1ccc(-c2csc(Nc3ccc(Br)cc3)n2)cc1)N1CCCC1`, 5.89%.
Turning to `Cc1ccccc1-n1c(-c2csc(C)c2C)n[nH]c1=S`, the CPE inhibition was 0.5%.

Source of the values: PubChem BioAssay AID540333 (Southern Research Specialized Biocontainment Screening …, 2011).
